Laboratory results as given in PubChem BioAssay.
The source made the active and inactive calls.

Columns and labels:
[1] = test system: PRMT1 (protein arginine N-methyltransferase 1); assay: PRMT1 binders on small-molecule microarrays, primary screen, biochemical, small-molecule microarray, 635 nm fluorescence (AID 1088); settings: small-molecule microarray binding, higher = more signal;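 also: binding of Prmt1 protein to compounds spotted on small-molecule microarray slides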
[2] = yeast growth modulation, basal conditions, primary screen, YJM789 clinical isolate, OD600, 24 h (AID 1089);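 also: growth of clinical yeast isolate S. cerevisiae YJM 789 seeded 1000 cells per well; test concentration not given here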; settings: S. cerevisiae YJM789 growth, higher = more signal, called active from +8 up or from −8 down
[3] = fission yeast growth modulation, primary screen, strain 972, OD600, 24 h, no modulator (AID 1090);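 also: basal condition with compound alone and no growth modifier present; test concentration not given here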; settings: S. pombe 972 growth, higher = more signal, called active from +8 up or from −8 down
[4] = S. cerevisiae growth modulation with rapamycin, primary screen, strain BY4716, OD600, 96 h (AID 1091); settings: higher = more signal, called active from +8 up or from −8 down; also: test concentration not given here
[5] = biological target: Torsin-1A-interacting protein 2 (Homo sapiens) (UniProt Q8NFQ8); assay: LULL1 binders on small-molecule microarray, primary screen, cell lysate, human LULL1 lysate, 635/667 nm fluorescence (AID 1092); settings: hLULL1 lysate binding, 635 nm fluorescence, higher = more signal;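 also: probe is lysate of COS7 cells overexpressing human LULL1; score merges per-feature 667 nm fluorescence with signal-to-noise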
[6] = E. coli growth modulation, two-sided OD650, primary screen, E. coli filamentation project, strain DRC41, 24 h (AID 1093); settings: OD650, 24 h, higher = more signal, called active from +8 up or from −8 down;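 also: MC1000 strain lacking acrAB efflux and sulA so SOS filamentation is blocked; test concentration not given here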
[7] = small-molecule microarray binders of probe aLefty2, primary screen, biochemical, biotinylated probe, 635/667 nm fluorescence (AID 1094); settings: higher = more signal;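 also: score merges spot fluorescence near 667 nm with spot signal-to-noise ratio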
[8] = test system: Noggin (protein binding on small-molecule microarray); assay: Noggin binders on small-molecule microarray, primary screen, biochemical, 635/667 nm fluorescence (AID 1095); settings: 635 nm fluorescence, higher = more signal;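 also: score merges 667 nm feature fluorescence with signal to noise over triplicate slides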
[9] = biological target: Neurogenic locus notch homolog protein 3 (Homo sapiens) (UniProt Q9UM47); assay: NOTCH3 binders on small-molecule microarray, primary screen, biochemical, 635/667 nm fluorescence (AID 1096); settings: NOTCH3 binding, 635 nm fluorescence, higher = more signal
[10] = small-molecule microarray binders of probe aEGFR, primary screen, biochemical, biotinylated probe, 635/667 nm fluorescence (AID 1097); settings: higher = more signal;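 also: probe is a biotinylated anti-EGFR antibody binding compounds printed on slides; score combines fluorescence near 667 nm and signal to noise of each spot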
[11] = test system: Plasmodium falciparum Sir2 (PF13_0152, Sir2A); assay: pfSir2 binders on small-molecule microarrays, primary screen, biochemical, small-molecule microarray, 635 nm fluorescence (AID 1098); settings: small-molecule microarray binding, fluorescence 635 nm; higher = more signal;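 also: score merges spot fluorescence intensity with its signal-to-noise ratio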
[12] = small-molecule microarray binders of probe aDKK1, primary screen, biochemical, biotinylated probe, 635/667 nm fluorescence (AID 1099); settings: higher = more signal;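 also: score merges 667nm spot fluorescence with signal to noise across triplicate slides; reference of the scale not given here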
[13] = small-molecule microarray binders of probe aCHRDL2, primary screen, biochemical, biotinylated probe, 635/667 nm fluorescence (AID 1100); settings: higher = more signal
[14] = splicing luciferase reporter signal modulators, primary screen, spliceosome inhibition project, cell-based, HEK293, splice +/- reporter (AID 1101); settings: luminescence, 24 h, higher = more signal, called active from +8 up or from −8 down;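 also: HEK293 cells carrying a splicing-competent luciferase reporter gene; test concentration not given here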
[15] = biological target: Fibroblast growth factor 10 (Homo sapiens) (UniProt O15520); assay: FGF10 binders on small-molecule microarrays, primary screen, biochemical, small-molecule microarray, 635 nm fluorescence (AID 1102); settings: FGF10 binding, fluorescence 635 nm, higher = more signal
[16] = test system: glycogen synthase kinase-3 (GSK3A per assay name; protocol says GSK3B); assay: GSK3 binders on small-molecule microarrays, primary screen, biochemical, small-molecule microarray, 635 nm fluorescence, GSK3A (AID 1103); settings: small-molecule microarray binding, fluorescence 635 nm; higher = more signal; also: the record names both GSK3A and GSK3B
[17] = biological target: Epidermal growth factor receptor (Homo sapiens) (UniProt P00533); assay: EGFR binders on small-molecule microarrays, primary screen, biochemical, small-molecule microarray, 635 nm fluorescence (AID 1104); settings: EGFR binding, higher = more signal;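 also: score merges 667 nm emission intensity with spot signal to noise over triplicate slides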
[18] = biological target: Follistatin-related protein 3 (Homo sapiens) (UniProt O95633); assay: FSTL3 binders on small-molecule microarrays, primary screen, biochemical, small-molecule microarray, 635 nm fluorescence (AID 1105); settings: FSTL3 binding, higher = more signal;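 also: score merges emission near 667 nm and signal to noise per printed spot across three slides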
[19] = biological target: Dickkopf-related protein 1 (Homo sapiens) (UniProt O94907); assay: DKK1 binders on small-molecule microarrays, primary screen, biochemical, small-molecule microarray, 635 nm fluorescence scan (AID 1106); settings: DKK1 binding, higher = more signal;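 also: score merges emission near 667 nm with signal to noise over three replicate slides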
[20] = test system: Inhibin beta A chain (activin A); assay: INHBA (activin A) binders on microarrays, primary screen, biochemical, small-molecule microarray, 635 nm fluorescence scan (AID 1107); settings: small-molecule microarray binding, higher = more signal;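 also: mouse activin A protein probed at 4.33 µg/mL on printed slides; score merges bound-protein fluorescence near 667 nm with spot signal-to-noise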

Sequence of Neurogenic locus notch homolog protein 3 (Homo sapiens) (Q9UM47 whole entry, looked up): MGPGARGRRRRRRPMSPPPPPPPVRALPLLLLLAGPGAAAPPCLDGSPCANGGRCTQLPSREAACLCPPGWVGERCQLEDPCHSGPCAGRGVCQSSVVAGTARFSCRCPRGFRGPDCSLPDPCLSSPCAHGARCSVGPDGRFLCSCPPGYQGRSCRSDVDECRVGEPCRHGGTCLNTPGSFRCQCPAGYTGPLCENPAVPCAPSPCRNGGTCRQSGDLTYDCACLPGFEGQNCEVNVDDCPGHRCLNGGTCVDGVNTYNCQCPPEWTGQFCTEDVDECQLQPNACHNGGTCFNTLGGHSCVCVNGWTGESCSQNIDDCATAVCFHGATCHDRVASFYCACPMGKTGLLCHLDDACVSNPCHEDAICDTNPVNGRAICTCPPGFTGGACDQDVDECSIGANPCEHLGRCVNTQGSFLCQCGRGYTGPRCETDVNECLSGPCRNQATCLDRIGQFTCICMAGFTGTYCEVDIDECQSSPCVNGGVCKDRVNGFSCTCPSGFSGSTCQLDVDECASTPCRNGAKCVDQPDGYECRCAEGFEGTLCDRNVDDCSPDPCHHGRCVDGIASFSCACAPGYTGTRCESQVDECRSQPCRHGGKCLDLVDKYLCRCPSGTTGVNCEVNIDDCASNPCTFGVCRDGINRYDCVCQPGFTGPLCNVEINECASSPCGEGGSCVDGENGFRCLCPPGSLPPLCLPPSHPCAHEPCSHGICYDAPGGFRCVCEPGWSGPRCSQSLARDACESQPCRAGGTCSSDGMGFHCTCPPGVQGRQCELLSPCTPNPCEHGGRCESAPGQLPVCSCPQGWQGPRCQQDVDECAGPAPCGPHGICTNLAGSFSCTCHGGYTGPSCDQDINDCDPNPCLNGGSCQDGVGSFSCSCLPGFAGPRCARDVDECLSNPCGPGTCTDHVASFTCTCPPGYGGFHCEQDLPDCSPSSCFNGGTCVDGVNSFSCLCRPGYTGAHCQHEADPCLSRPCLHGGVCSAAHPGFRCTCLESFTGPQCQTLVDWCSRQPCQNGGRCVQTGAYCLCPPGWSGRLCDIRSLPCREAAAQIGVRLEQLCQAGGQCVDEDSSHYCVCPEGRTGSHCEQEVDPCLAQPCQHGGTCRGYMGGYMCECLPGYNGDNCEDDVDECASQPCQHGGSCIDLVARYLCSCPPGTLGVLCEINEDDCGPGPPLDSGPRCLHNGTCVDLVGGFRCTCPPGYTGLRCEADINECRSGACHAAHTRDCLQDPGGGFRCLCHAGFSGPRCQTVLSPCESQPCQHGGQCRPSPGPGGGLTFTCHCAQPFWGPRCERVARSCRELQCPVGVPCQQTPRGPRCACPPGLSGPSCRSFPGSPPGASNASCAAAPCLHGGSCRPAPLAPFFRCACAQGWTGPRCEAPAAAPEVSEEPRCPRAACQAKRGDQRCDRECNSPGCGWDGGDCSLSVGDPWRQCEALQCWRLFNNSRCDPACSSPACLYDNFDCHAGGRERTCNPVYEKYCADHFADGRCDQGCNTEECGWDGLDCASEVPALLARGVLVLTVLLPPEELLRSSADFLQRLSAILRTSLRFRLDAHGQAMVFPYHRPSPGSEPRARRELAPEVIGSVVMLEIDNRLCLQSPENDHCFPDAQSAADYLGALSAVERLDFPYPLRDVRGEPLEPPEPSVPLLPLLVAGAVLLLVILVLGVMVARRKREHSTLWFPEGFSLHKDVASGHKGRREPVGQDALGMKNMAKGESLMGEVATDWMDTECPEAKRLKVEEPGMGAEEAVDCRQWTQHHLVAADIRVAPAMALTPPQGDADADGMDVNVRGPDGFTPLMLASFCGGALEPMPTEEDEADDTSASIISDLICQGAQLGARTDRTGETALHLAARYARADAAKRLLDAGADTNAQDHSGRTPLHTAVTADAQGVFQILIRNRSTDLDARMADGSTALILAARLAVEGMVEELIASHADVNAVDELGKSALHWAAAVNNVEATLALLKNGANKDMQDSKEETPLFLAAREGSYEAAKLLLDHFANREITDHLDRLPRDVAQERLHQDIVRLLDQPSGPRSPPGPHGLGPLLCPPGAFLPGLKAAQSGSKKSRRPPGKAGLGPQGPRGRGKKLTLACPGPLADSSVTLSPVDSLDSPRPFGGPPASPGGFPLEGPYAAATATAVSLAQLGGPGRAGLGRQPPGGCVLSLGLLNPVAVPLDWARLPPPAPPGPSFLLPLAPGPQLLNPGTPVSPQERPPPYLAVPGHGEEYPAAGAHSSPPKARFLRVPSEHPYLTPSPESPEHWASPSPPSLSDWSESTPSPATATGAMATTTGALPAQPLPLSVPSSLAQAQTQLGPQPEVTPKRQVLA
Sequence of Torsin-1A-interacting protein 2 (Homo sapiens) (Q8NFQ8 whole entry, looked up): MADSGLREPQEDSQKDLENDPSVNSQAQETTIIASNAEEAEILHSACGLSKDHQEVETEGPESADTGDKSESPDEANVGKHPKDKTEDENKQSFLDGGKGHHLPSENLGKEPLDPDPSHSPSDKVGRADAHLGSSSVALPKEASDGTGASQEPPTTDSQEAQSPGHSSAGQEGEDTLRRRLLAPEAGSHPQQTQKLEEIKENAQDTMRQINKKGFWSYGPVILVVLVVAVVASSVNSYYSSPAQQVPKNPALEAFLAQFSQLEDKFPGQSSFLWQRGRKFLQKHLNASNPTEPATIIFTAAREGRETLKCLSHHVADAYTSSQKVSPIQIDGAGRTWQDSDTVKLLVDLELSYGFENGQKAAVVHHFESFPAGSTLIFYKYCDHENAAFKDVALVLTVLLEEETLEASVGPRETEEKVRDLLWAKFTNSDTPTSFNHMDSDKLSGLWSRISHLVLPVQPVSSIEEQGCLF
Sequence of Epidermal growth factor receptor (Homo sapiens) (P00533 whole entry, looked up): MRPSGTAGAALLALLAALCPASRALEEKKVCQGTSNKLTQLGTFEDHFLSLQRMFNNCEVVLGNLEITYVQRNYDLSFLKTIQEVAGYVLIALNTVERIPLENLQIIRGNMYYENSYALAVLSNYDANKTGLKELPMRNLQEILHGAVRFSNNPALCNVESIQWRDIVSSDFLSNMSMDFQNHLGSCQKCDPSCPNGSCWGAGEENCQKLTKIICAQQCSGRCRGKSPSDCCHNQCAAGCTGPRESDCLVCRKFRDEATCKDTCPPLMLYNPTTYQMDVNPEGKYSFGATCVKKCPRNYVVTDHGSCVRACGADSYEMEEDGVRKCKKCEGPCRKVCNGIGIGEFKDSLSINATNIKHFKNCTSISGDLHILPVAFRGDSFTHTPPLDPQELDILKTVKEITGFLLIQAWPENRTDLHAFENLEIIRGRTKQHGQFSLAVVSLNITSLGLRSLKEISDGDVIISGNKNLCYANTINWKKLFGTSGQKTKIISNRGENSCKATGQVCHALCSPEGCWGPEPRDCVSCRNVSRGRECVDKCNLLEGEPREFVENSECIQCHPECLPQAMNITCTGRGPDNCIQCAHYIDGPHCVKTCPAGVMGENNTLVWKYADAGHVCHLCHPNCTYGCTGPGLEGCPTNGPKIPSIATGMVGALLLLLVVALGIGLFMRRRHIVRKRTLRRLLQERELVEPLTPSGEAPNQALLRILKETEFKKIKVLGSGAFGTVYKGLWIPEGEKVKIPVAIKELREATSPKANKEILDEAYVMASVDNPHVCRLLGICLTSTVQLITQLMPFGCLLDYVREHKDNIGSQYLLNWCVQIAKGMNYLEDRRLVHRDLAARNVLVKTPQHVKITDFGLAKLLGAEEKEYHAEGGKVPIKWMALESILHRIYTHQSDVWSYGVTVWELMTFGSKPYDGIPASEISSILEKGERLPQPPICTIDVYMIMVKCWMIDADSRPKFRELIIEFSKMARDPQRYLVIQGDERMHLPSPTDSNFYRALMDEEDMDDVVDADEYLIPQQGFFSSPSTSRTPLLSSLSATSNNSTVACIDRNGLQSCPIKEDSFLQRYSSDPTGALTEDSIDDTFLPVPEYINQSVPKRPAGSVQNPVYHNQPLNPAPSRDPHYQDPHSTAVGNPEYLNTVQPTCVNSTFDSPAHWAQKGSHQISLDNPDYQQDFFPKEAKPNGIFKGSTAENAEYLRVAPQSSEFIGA
Sequence of Fibroblast growth factor 10 (Homo sapiens) (O15520 whole entry, looked up): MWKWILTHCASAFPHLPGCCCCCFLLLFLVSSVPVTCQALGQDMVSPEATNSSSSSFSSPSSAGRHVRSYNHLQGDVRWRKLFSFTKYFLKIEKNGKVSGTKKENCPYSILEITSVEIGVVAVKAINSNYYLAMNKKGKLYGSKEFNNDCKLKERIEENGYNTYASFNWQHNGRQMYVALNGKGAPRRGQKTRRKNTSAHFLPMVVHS
Sequence of Dickkopf-related protein 1 (Homo sapiens) (O94907 whole entry, looked up): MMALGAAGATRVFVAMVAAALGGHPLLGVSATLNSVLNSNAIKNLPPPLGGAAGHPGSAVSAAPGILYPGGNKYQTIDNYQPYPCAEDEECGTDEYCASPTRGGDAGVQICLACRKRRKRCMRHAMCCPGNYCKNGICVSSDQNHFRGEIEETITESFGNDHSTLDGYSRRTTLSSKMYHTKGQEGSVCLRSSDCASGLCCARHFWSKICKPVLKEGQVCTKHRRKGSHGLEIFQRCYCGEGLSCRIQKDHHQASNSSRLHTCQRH
Sequence of Follistatin-related protein 3 (Homo sapiens) (O95633 whole entry, looked up): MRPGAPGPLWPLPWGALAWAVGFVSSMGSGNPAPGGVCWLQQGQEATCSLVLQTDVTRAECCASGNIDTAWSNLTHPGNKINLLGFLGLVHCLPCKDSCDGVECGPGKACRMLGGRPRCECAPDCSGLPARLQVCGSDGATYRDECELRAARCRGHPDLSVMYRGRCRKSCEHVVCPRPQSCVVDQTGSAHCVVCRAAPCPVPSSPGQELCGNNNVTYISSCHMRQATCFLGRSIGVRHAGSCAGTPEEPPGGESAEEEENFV

Compound | composite z-score [1] | z-score [2] | z-score [3] | z-score [4] | composite z-score [5] | z-score [6] | composite z-score [7] | composite z-score [8] | composite z-score [9] | composite z-score [10] | composite z-score [11] | composite z-score [12] | composite z-score [13] | z-score [14] | composite z-score [15] | composite z-score [16] | composite z-score [17] | composite z-score [18] | composite z-score [19] | composite z-score [20]
O=C1C=C[C@@H](O)[C@@H]2[C@@H]3C(=O)N(c4ccc(F)cc4F)C(=O)[C@@H]3CC[C@@H]12 | 0.0661 | -2.33 (inactive) | -2.21 (inactive) | -0.724 (inactive) | 0.587 | -0.421 (inactive) | -0.247 | 1.08 | 0.134 | -0.162 | 0.519 | -0.241 | -0.43 | -1.21 (inactive) | 0.925 | 0.39 | 0.462 | 0.39 | 0.664 | -1.12
CC(C)=CCCC(C)=CCON=C1C[C@@H](O)[C@@H](O)[C@@H]2[C@@H]3C(=O)N(C(C)(C)C)C(=O)[C@@H]3CC[C@@H]12 | -0.305 | 0.286 (inactive) | 0.451 (inactive) | 0.361 (inactive) | 0.197 | -0.636 (inactive) | -0.0615 | 0.386 | 0.605 | -0.0594 | 0.263 | 0.0156 | -0.046 | -0.0767 (inactive) | 0.313 | 0.426 | 0.619 | 0.51 | 0.18 | 0.231
CCOC(=O)[C@H](Cc1ccccc1)NC(=O)CCC1CC(OC(=O)NCCc2ccc(F)cc2)CC2(CCCC(COC(=O)NCCOC)O2)O1 (stereo not given in full) | 1.46 | 0.197 (inactive) | 0.143 (inactive) | -0.16 (inactive) | 1.73 | 0.769 (inactive) | -0.147 | 0.325 | 0.796 | 0.153 | 0.637 | 0.765 | -0.504 | 0.371 (inactive) | 0.984 | 0.614 | 0.856 | 0.969 | 1.13 | 0.163
COC(=O)CC=C[C@@H](C)[C@@H](C=NOCC[C@@H]1C=C[C@H](OC(C)=O)[C@@H](COC(C)=O)O1)OC | 1.08 | 0.355 (inactive) | -0.295 (inactive) | 0.474 (inactive) | 0.431 | -0.152 (inactive) | -0.0321 | 0.405 | 0.308 | 0.0754 | 0.381 | -0.0928 | -0.546 | 1.21 (inactive) | 0.933 | 0.328 | 0.498 | 0.651 | 0.556 | -0.3
CO[C@H]1COC(=O)CC=C[C@@H](C)[C@H](OC)COC(=O)CCC[C@@H]1C | 0.76 | -1.47 (inactive) | -0.441 (inactive) | -1.37 (inactive) | -0.552 | -0.351 (inactive) | -0.17 | 0.978 | 0.288 | -0.163 | 0.786 | -0.175 | -0.791 | -1.16 (inactive) | 0.254 | 0.274 | 0.487 | 0.633 | 1.19 | 1.25
CO[C@H]1COC(=O)CC=C[C@@H](C)[C@H](OC)COC(=O)[C@@H]2CCCN2C(=O)CC=C[C@@H]1C | 1.12 | 0.221 (inactive) | -0.0931 (inactive) | -0.202 (inactive) | -0.328 | 0.619 (inactive) | -0.229 | 1.41 | 0.716 | 0.0115 | 0.686 | -0.382 | -1.14 | 0.308 (inactive) | 0.892 | 0.78 | 1.13 | 1.49 | 1.16 | 1.13
CC(C)CON=C1C[C@@H](O)[C@@H](O)[C@@H]2[C@@H]3C(=O)N(C4CCCCC4)C(=O)[C@@H]3CC[C@@H]12 | -0.0785 | 0.4 (inactive) | -0.513 (inactive) | 0.423 (inactive) | 1.64 | -0.233 (inactive) | -0.302 | 0.0295 | -0.519 | -0.154 | 1.17 | -0.22 | -0.198 | 0.353 (inactive) | -0.0852 | -0.925 | -0.305 | -0.504 | -0.607 | -0.164
CO[C@@H]1COC(=O)CC=C[C@H](C)[C@H](OC)COC(=O)[C@H](C)NC(=O)CC=C[C@H]1C | 1.53 | 0.419 (inactive) | -0.245 (inactive) | 0.329 (inactive) | -0.207 | 1.2 (inactive) | -0.228 | 1.83 | 0.273 | -0.0109 | 0.657 | -0.546 | -1.31 | 0.671 (inactive) | 0.616 | 0.918 | 0.745 | 1.44 | 1.18 | 1.74
CO[C@H]1COC(=O)[C@@H]2CCCN2C(=O)CC=C[C@@H](C)[C@H](OC)COC(=O)[C@@H](OCc2ccccc2)C=C[C@@H]1C | 1.3 | 0.14 (inactive) | -0.826 (inactive) | 0.087 (inactive) | -1.13 | 0.279 (inactive) | -0.155 | 1.08 | -0.203 | 0.0564 | 0.695 | -0.665 | -1.24 | -1.63 (inactive) | 0.163 | 0.484 | 0.547 | 0.907 | 1.75 | 1.58
CCOC(=O)CCN1C(=O)[C@H]2[C@H]3[C@H](O)[C@H](O)CC(=NOCc4ccccc4)[C@H]3CC[C@H]2C1=O | -0.112 | 0.819 (inactive) | 1.04 (inactive) | 0.492 (inactive) | 0.374 | 1.08 (inactive) | 0.58 | -0.316 | -0.665 | 0.276 | 0.1 | 1.27 | 1.32 | 0.509 (inactive) | -0.556 | -0.395 | 0.193 | -0.828 | -1.06 | 0.288
